What all share (experiment): NCI-60 one-dose screen, 48 h (100 = growth as untreated, 0 = no growth, -100 = all killed)
Conditions in all cases: 10 µM unless noted

Assay [1] relates to SK-MEL-2 melanoma.
Assay [2] concerns EKVX NSCLC.
Assay [3] relates to SN12C renal.
The test system of assay [4] is UO-31 renal.
The subject of assay [5] is TK-10 renal.
Assay [6] deals with ACHN renal.
The test system of assay [7] is CAKI-1 renal.
Assay [8] deals with A498 renal.
Assay [9] concerns CCRF-CEM leukemia.
Assay [10] deals with MOLT-4 leukemia.

About 83,000 compounds went through this panel and 20% of them were active in at least one assay; those are over-represented in the sample as a whole.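 96-well plates, one dose, 48 hours. Percent growth reported; active if below 10.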 Values without a mark were called inactive. The source made the active and inactive calls.

With `Cn1cc(-c2nc(-c3c[nH]c4ncccc34)cs2)c2ccccc21`, the growth in assay [1] was 87%; in assay [2], 22.7%; in [3], 90%; in assay [4], 62.4%; in assay [5], 56.9%; in assay [6], 88.9%. Further, the growth was 79.1% in assay [7], 81.5% in [8], 75.5% in assay [9] and 77.8% in [10].
As to `CC(=O)O[C@H]1CC[C@@]2(C)[C@@H](CC[C@@H]3[C@@H]2CC(=O)[C@@]2(C)[C@H]3C[C@@H](C3CCCC3=O)[C@@H]2C(C)=O)C1` (stereo not given in full), the growth in [1] was 111%; in [2] it was 116%; in assay [3], 84.4%; in assay [4] it was 88.3%; in [5], 106%; in assay [6], 107%. Besides, the growth in assay [7] is 114%; in assay [8] it was 97.1%; in assay [9], 92.9%; in assay [10] it was 86.1%.
Turning to `Cn1cnc2c1c(=O)n(CCC(=O)Nc1ccc(F)cc1)c(=O)n2C`, the growth is 105% in assay [1]; 107% in assay [2]; 102% in [3]; 92.7% in assay [4]; 92.7% in assay [5]; 114% in assay [6]. For the same molecule, the growth in assay [7] is 93.7%; in [8], 96.8%; in assay [9] it was 99.5%; in assay [10], 106%.
In the case of `CN(C)c1ccc(-c2ccc(-c3ccc(C(=N)N)c(F)c3)s2)cc1`, the growth in [1] is -0.355% (active); in assay [2], -73.6% (active); in assay [3], -76.5% (active); in [4] it was -92.6% (active); in assay [5] it was -85.5% (active); in assay [6] it was -95.8% (active). Further, the growth is -87.9% (active) in assay [7], 4.91% (active) in assay [8], -37.4% (active) in assay [9] and -19.3% (active) in assay [10].
In the case of `N#C/C(=C\c1ccc(-c2ccc(Cl)cc2)o1)c1nc(-c2ccco2)cs1`, the growth is 102% in assay [1]; 48.6% in [2]; 92.8% in [3]; 74.3% in assay [4]; 62.2% in assay [5]; 101% in assay [6]. For the same molecule, the growth in assay [7] was 89.3%; in assay [8] it was 108%; in [9] it was 93.9%; in assay [10], 97.5%.
`CC1(C)[C@@H](O)CC[C@]2(C)[C@H]3CC[C@@H]4[C@H]5[C@H](C(=O)/C=C/c6ccc(C(F)(F)F)cc6)CC[C@]5(CO)CC[C@@]4(C)[C@]3(C)CC[C@@H]12`: the growth is 83.7% in assay [1]; 71.2% in assay [2]; 58.8% in [3]; 46.7% in assay [4]; 105% in assay [5]; 25.9% in assay [6]. For the same molecule, the growth is 47.4% in assay [7], -1.48% (active) in assay [8], 28.4% in [9] and 14% in assay [10].
With `Cc1cc(C)n(Cc2cc(C(C)(C)C)cc(C(C)(C)C)c2)c(=O)c1C#N`, the growth in assay [1] was 107%; in assay [2], 75.2%; in assay [3], 90%; in assay [4], 80.5%; in assay [5], 107%; in assay [6], 98.4%. The growth in [7] is 104%; in [8], 97%; in [9], 87.9%; in assay [10], 76.6%.
With `COc1cccc(-c2nn(-c3ccccc3)cc2-c2ccnc(NCCCNS(=O)(=O)c3ccc(Cl)cc3)c2)c1`, the growth in [1] is 47.1%; in assay [2], 64%; in [3], 49.3%; in [4] it was 22%; in assay [5], 52.3%; in assay [6], 38.6%. The growth was 49.1% in assay [7], 42.3% in assay [8], 21.4% in assay [9] and 14.8% in assay [10].
In the case of `CCOC(=O)N1CCN(CCCCOc2ccc(C(C)(C)CC)cc2)CC1`, the growth in assay [1] is 95.8%; in [2], 99.1%; in assay [3], 95.7%; in assay [4], 83.1%; in assay [5], 120%; in assay [6], 97.3%. Moreover, the growth in assay [7] is 85.8%; in assay [8], 108%; in assay [9] it was 73%; in [10], 67.2%.
Take `c1csc(-c2nc(-c3cc4ccccc4c(N4CCOCC4)n3)cs2)c1`: the growth in [1] was 47.4%; in assay [2], 87.9%; in [3], 92.4%; in [4] it was 71.3%; in [5], 123%; in assay [6] it was 85.2%. Moreover, the growth is 84.5% in assay [7], 86.2% in assay [8], 107% in assay [9] and 92.1% in [10].
Turning to `COc1ccc(-c2nc(SCC(=O)Nc3ccc(C(C)=O)cc3)[nH]c(=O)c2C#N)cc1`, the growth is 104% in assay [1]; 102% in assay [2]; 94.5% in assay [3]; 105% in assay [4]; 98.4% in assay [5]; 101% in assay [6]. In addition, the growth in assay [7] was 96.2%; in assay [8] it was 98.1%; in assay [9], 109%; in [10] it was 103%.
As to `CC(=O)c1c(C)[nH]c(-c2nc3ccc(N4CCN(C)CC4)cc3[nH]2)c1-c1ccc(N(C)C)cc1`, the growth in [1] is 64.3%; in assay [2], 34.5%; in [3], 48.2%; in [4] it was 7.2% (active); in assay [5] it was -6.31% (active); in [6] it was 19.8%. For the same molecule, the growth in assay [7] is 10.3%; in assay [8] it was 6.38% (active); in assay [9], 36.3%; in assay [10], 45.5%.
Consider `COc1ccc(/C=C/C(=O)c2ccc([N+](=O)[O-])cc2)cc1`, for which the growth in assay [1] is 98.9%; in assay [2] it was 128%; in [3] it was 102%; in assay [4], 89.9%; in [5], 101%; in assay [6], 108%. In addition, the growth in [7] was 123%; in assay [8] it was 107%; in assay [9], 85.3%; in assay [10], 86.3%.
